Source: PubChem BioAssay (NCATS)
Records with an inconclusive call do not appear. The source made the active and inactive calls. The call rests on the fitted dose curve; in most records, active means well fitted inhibition curve with a large enough effect; inconclusive means small, poorly fitted or top-dose-only effect; inactive means flat fitted curve, though single readings scatter.

target: DNA repair nuclease/redox regulator APEX1 (Homo sapiens) (UniProt P27695); assay: qHTS Validation Assay for Inhibitors of the Human Apurinic/apyrimidinic Endonuclease 1 (APE1) (AID 1705;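 on activity change, negative = inhibition: TAMRA fluorescence gain over two minutes as APE1 cuts a quenched THF abasic duplex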); conditions: purified APE1 endonuclease activity, fluorescence, titration; series mostly up to 57.1 µM; activity change, negative = inhibition: at the top concentration
Excerpt: Assay Provider: David M. Wilson, III, National Institute on Aging, NIH
Screening Center PI: Austin, C.P.
Screening Center: NIH Chemical Genomics Center [NCGC]
The apurinic/apyrimidinic endonuclease APE1 is the primary mammalian enzyme responsible for the removal of abasic (or AP) sites in DNA and functions centrally in the base excision DNA repair (BER) pathway. […] Thus, targeting APE1 could improve the efficacy of current treatment paradigms by promoting selective sensitization or protection of diseased and normal cells, respectively.
Inhibition of APE1 activity was screened by utilizing double-stranded short substrate containing tetrahydrofuran (THF) abasic site labeled with rhodamine-type fluorophore (TAMRA) at the 5'-end and with non-fluorescent Black Hole Quencher-2 (BHQ-2) at the opposing 3'-end. An increase in the fluorescence intensity due to incision of the abasic site by APE1 was used to measure the enzyme activity.
1. Substrate: 50 nM final concentration of TAMRA/BHQ-2 substrate dispensed throughout the plate.
2. Enzyme: […] nM APE1 final concentration in columns 1, 2, 5-48. Column 1 is neutral (100% activity)
3. Control: Pintool transfer of control inhibitor NSC-13755 to column 2 of all assay plates. Two-fold, 16 pt dilution in duplicate to produce final concentrations in the […] uM - […] nM range.
3. Buffer columns in columns 3 and 4 were used as negative control (no enzyme).
Three uL of enzyme were dispensed to 1536-well Greiner black solid bottom plates. Compounds (23 nL) were transferred via Kalypsys pintool. The plates were incubated for 15 min at room temperature, and then 1 uL of substrate solution was added to start the reaction. The plates were immediately transferred into ViewLux High-throughput CCD imager (Perkin-Elmer) in order to measure the reaction progress in kinetic mode (three reads every 60 seconds) using 525 nm excitation and 598 nm emission fluorescence protocol. The fluorescence intensity difference between the third and the first time points was used to compute reaction progress.
On the % scale 0 is the no-effect control and ±100 the full control effect; potency means the concentration at half of the fitted maximal effect.

Sequence of DNA repair nuclease/redox regulator APEX1 (Homo sapiens) (P27695 whole entry, looked up): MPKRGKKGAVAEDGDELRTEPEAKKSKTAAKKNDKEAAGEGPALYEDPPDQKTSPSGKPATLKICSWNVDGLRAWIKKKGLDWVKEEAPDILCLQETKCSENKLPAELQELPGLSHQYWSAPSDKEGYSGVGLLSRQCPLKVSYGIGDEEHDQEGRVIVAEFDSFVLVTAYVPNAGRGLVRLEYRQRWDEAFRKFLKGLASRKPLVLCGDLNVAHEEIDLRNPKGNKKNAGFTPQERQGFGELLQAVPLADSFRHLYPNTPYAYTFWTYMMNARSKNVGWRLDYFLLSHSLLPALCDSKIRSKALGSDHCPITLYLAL

| Structure (SMILES) | activity change, negative = inhibition | Potency |
| --- | --- | --- |
| C=CCN1C[C@@H](C)N([C@H](c2ccc(C(=O)N(CC)CC)cc2)c2cccc(OC)c2)C[C@@H]1C | 2.26% (inactive) |  |
| Oc1ccc2c3c1O[C@H]1c4oc5ccccc5c4C[C@@]4(O)C(C2)N(CC2CC2)CCC314 (stereo not given in full) | -12.1% (inactive) |  |
| CCOC(=O)c1ncn2c1[C@@H]1CCCN1C(=O)c1cc(OC)ccc1-2 | -5.16% (inactive) |  |
| NC(N)=NOCC[C@H](N)C(=O)O | 2.04% (inactive) |  |
| NC(=O)c1cc(N2CC2)c([N+](=O)[O-])cc1[N+](=O)[O-] | -5.42% (inactive) |  |
| C[N+](C)(C)CCOC(=O)CBr | 7.48% (inactive) |  |
| OCc1cnc[nH]1 | -1.22% (inactive) |  |
| NC(=O)c1ccc(OCC(O)CN2CC=C(c3ccc(F)cc3)CC2)cc1 (stereo not given) | 7.74% (inactive) |  |
| COc1ccc2[nH]cc(CCN)c2c1 | -1.74% (inactive) |  |
| N[C@@]1(C(=O)O)CC[C@@H](C(=O)O)C1 | -2.4% (inactive) |  |
| Ic1ccccc1CNC1C2CCN(CC2)C1C(c1ccccc1)c1ccccc1 (stereo not given) | -9.24% (inactive) |  |
| COc1ccc2[nH]c3c(c2c1)CCNC3 | -0.916% (inactive) |  |
| NC(C(=O)O)c1cc(=O)[nH]o1 (stereo not given) | -7.49% (inactive) |  |
| CP(=O)(O)C1=CCNCC1 | -0.162% (inactive) |  |
| COc1ccc2c(c1)C13CCCCC1C(C2)N(C)CC3 (stereo not given) | -1.15% (inactive) |  |
| COc1ccc(CNC(=O)/C=C/c2ccc3[nH]cc(CCN(C)C)c3c2)cc1 | -6.01% (inactive) |  |
| C/C(O)=C(\C#N)C(=O)Nc1cc(Br)ccc1Br | 3.88% (inactive) |  |
| CC(N)c1cccc(Cl)c1Cl (stereo not given) | -7.14% (inactive) |  |
| N#CC(C#N)=Cc1cc(O)c(O)c(O)c1 | -3.98% (inactive) |  |
| CN1CCc2cccc(Cl)c2CC1 | 2.97% (inactive) |  |

| Structure (SMILES) | activity change, negative = inhibition | Potency |
| --- | --- | --- |
| CCCN(CCC)CCc1c[nH]c2ccc(C(N)=O)cc12 | -3.09% (inactive) |  |
| C#CCN[C@H](C)Cc1ccccc1 | -5.16% (inactive) |  |
| O=[N+]([O-])c1cc(O)c(O)c([N+](=O)[O-])c1 | 4.81% (inactive) |  |
| NC(CCCCCP(=O)(O)O)C(=O)O (stereo not given) | 3.95% (inactive) |  |
| CN(C(=O)Cc1ccc(Cl)c(Cl)c1)C(CN1CCCC1)c1cccc(OCC(=O)O)c1 (stereo not given) | -0.795% (inactive) |  |
| CC(C)NP(=O)(NC(C)C)OP(=O)(NC(C)C)NC(C)C | -4.19% (inactive) |  |
| O=C1CC[C@@]2(O)C3Cc4ccc(O)c5c4C2(CCN3CC2CC2)[C@H]1O5 (stereo not given in full) | 6.08% (inactive) |  |
| COc1ccc2c(c1)[C@@]13CCCC[C@H]1[C@@H](C2)NCC3 | 3.12% (inactive) |  |
| CC1(C(=O)O)C2CCC(O2)C1(C)C(=O)O (stereo not given) | -5.32% (inactive) |  |
| NCCc1ccc(S(=O)(=O)F)cc1 | 2.83% (inactive) |  |
| O=P(O)(O)C(Cl)(Cl)P(=O)(O)O | -6.71% (inactive) |  |
| C[N+]1(C)CCN(c2ccccc2)CC1 | -4.66% (inactive) |  |
| C[N+]1(C)CCOC(O)(c2ccc(-c3ccc(C4(O)C[N+](C)(C)CCO4)cc3)cc2)C1 (stereo not given) | -5.9% (inactive) |  |
| C[C@H](N)CN1CCc2ccc(Br)cc21 | -0.121% (inactive) |  |
| CN(N=O)c1cc(O)ccc1O |  | 1410 nM (active) |
| NCCc1c[nH]c2ccc(C(N)=O)cc12 | -8.82% (inactive) |  |
| CNc1ccc2oc(C[C@H]3O[C@@]4(CC[C@H]3C)O[C@H]([C@H](C)C(=O)c3ccc[nH]3)[C@H](C)C[C@H]4C)nc2c1C(=O)O | -2.7% (inactive) |  |
| C[Se]C[C@H](N)C(=O)O | 2.09% (inactive) |  |
| NCCCP(=O)(O)O | -0.266% (inactive) |  |
| CO[C@H]1CC=C2CCN3CCC4=C(CC(=O)OC4)[C@]23C1 | 5.49% (inactive) |  |
